Test results as given in PubChem BioAssay (Tox21).
Several values for one entry are separate records, joined by “and”; a condition that tells them apart may be missing. Identical values can stand only once. Records with an inconclusive call do not appear. Entries that show only a call come without a potency. Activity calls are given as the source filed them. Unless noted, the call rests on the fitted dose curve; in most records, active means well fitted curve in the direction sought with a large enough effect in the repeat runs; inconclusive means weak or mixed curves; inactive means no such curve, though single readings can be large; an effect the other way counts as inactive or inconclusive.

What was measured:
[1] = qHTS assay to identify small molecule agonists of the vitamin D receptor (VDR) signaling pathway - cell viability counter screen (AID 743224); further: nearly all actives have a fitted effect of over 50% in size; further: potency means the concentration at half of the fitted maximal effect
Outline: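 In parallel with the bla FRET readout, cytotoxicity toward VDR-bla cells after 16 h compound exposure was assessed by CellTiter-Glo, with luminescence recorded after a 30 min room-temperature incubation.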

[2] = qHTS assay to identify small molecule agonists of the NFkB signaling pathway - cell viability counter screen (AID 1159515; calls by dose curve; further: nearly all actives have a fitted effect of over 55% in size; further: potency means the concentration at half of the fitted maximal effect)
Outline: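 Plate 2,000 NFkB-bla ME-180 cells/well; incubate overnight. Add compounds, 5 hr at 37 C. Add FRET substrate, 1.5 hr RT. Add CellTiter-Glo, 30 min RT; read luminescence.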

[3] = qHTS assay to identify small molecule agonists of the endoplasmic reticulum stress response signaling pathway - cell viability counter screen (AID 1159517; calls by dose curve; further: nearly all actives have a fitted effect of over 50% in size; further: potency means the concentration at half of the fitted maximal effect)
Outline: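 Cpd-treated ESRE-bla HeLa (5 hr, 37 C) → LiveBLAzer 2 hr RT → CellTiter-Glo 30 min RT → luminescence.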

[4] = qHTS assay to identify small molecule antagonists of the retinoid-related orphan receptor gamma (ROR-gamma) signaling pathway - cell viability counter screen (AID 1159520); further: nearly all actives have a fitted effect of over 50% in size; further: potency means the concentration at half of the fitted maximal effect
Outline: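 Tet-on ROR gamma CHO cells (1,000/well) were plated 4 hr, given compounds in DMSO for 2 hr at 37 C, then induced with 1 uM final doxycycline for 16 hr. Viability was read as ATP by CellTiter-Glo luminescence after 30 min.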

[5] = qHTS assay to identify small molecule agonists of the AP-1 signaling pathway - cell viability counter screen (AID 1159525; calls by dose curve; further: nearly all actives have a fitted effect of over 55% in size; further: potency means the concentration at half of the fitted maximal effect)
Outline: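 Each titration point was normalised to DMSO and tetra n-octyl ammonium bromide controls. The read was Cell Titer Glo luminescence after 30 min at RT, following 5 h compound exposure of ME-180 AP-1-bla cells at 37 °C.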

[6] = qHTS assay to identify small molecule antagonists of the retinoid acid receptor (RAR) signaling pathway - cell viability counter screen (AID 1159551); further: nearly all actives have a fitted effect of over 35% in size; further: potency means the concentration at half of the fitted maximal effect
Outline: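 Viability of C3RL4 cells is quantified from ATP by luminescence after 6 h treatment at 37 C with compounds and 1 uM retinol.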

[7] = qHTS assay to identify small molecule antagonists of the retinoic acid receptor (RAR) signaling pathway (AID 1159552; further: nearly all actives have a fitted effect of over 50% in size; further: potency means the concentration at half of the fitted maximal effect)
Outline: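 C3RL4 RARE-luc cells, overnight plating; retinol 1 uM final added right after compound; 6 hr 37 C; luciferase read at 30 min RT.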

[8] = qHTS assay to identify small molecule agonists of the retinoic acid receptor (RAR) signaling pathway (AID 1159553)
Outline: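 Compounds dissolved in DMSO were pinned onto C3RL4 cells seeded the previous day, and plates were held 6 hr at 37 C. RARE-driven luciferase output was then read by luminescence.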

[9] = qHTS assay to identify small molecule antagonists of the vitamin D receptor (VDR) signaling pathway - cell viability counter screen (AID 743225); further: nearly all actives have a fitted effect of over 50% in size; further: potency means the concentration at half of the fitted maximal effect
Outline: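 Parallel cytotoxicity test: VDR-UAS-bla HEK 293T, 3 nM (final) 1-alpha,25-dihydroxyvitamin D3 with test compound, 16 h, 37C. Endpoint is CellTiter-Glo luminescence in the same wells.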

[10] = target: Retinoic acid receptor RXR-alpha (Homo sapiens) (UniProt P19793); assay: qHTS assay to identify small molecule agonists of the RXR signaling pathway (AID 1159527; calls by dose curve; further: nearly all actives have a fitted effect of over 35% in size; further: potency means the concentration at half of the fitted maximal effect)
Chain of Retinoic acid receptor RXR-alpha (Homo sapiens) (P19793 whole entry, looked up): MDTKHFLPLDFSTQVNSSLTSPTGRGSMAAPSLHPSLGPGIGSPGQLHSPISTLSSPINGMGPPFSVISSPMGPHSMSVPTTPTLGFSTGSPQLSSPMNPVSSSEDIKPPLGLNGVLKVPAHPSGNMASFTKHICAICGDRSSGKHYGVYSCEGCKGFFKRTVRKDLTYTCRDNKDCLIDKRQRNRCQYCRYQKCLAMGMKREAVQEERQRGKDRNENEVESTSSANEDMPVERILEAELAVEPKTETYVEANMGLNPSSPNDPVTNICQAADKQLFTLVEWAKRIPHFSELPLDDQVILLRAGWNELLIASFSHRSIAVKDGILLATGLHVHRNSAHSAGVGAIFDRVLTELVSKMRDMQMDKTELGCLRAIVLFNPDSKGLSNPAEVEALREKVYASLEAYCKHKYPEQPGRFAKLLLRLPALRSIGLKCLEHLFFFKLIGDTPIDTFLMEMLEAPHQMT
Outline: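 16 hr incubation of compound-treated RXR-alpha-UAS-bla HEK 293T cells (2% charcoal-stripped FBS, 37 C) preceded a 2 hr room-temperature LiveBLAzer FRET substrate step and blue/green fluorescence measurement.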

[11] = qHTS assay to identify small molecule agonists of the RXR signaling pathway - cell viability counter screen (AID 1159529); further: nearly all actives have a fitted effect of over 50% in size; further: potency means the concentration at half of the fitted maximal effect
Outline: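 In this parallel viability measure, GeneBLAzer RXR-alpha HEK 293T cells (2% charcoal-stripped FBS) were given a 5 hr preincubation, treated with compounds 16 hr at 37 C, and read by CellTiter-Glo luminescence.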

[12] = qHTS assay to identify small molecule agonists of the AP-1 signaling pathway (AID 1159526; calls by dose curve)
[13] = target: Nuclear receptor ROR-gamma (Homo sapiens) (UniProt P51449); assay: qHTS assay to identify small molecule antagonists of the retinoid-related orphan receptor gamma (ROR-gamma) signaling pathway (AID 1159521)
Outline: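 Decreased RORE-driven luciferase luminescence indicates antagonism. Tet-on RORγ CHO cells received compound, then 1 uM final doxycycline 2 h later; signal read after 16 h incubation.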

[14] = qHTS assay to identify small molecule antagonists of the estrogen related receptor (ERR) signaling pathway - cell viability counter screen (AID 1224818);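 further: potency means the concentration at half of the fitted maximal effect; viability measured after 17.5 h of compound exposure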
Outline: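 Cytotoxicity check run alongside the ERR antagonist screen: cells exposed to test compounds 17.5 h at 37 C, viability taken as CellTiter-Fluor fluorescence intensity.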

[15] = qHTS assay to identify small molecule antagonists of the estrogen related receptor (ERR) signaling pathway (AID 1224819)
Outline: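 ERR reporter cells were plated at 2,000 cells/well and left 6 h at 37 C/5% CO2 before pin-tool transfer of compounds in DMSO. After 18 h at 37 C, One-Glo was added and luminescence was read 30 min later at room temperature.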

[16] = qHTS assay to identify small molecule agonists of the estrogen related receptor (ERR) signaling pathway (AID 1224820)
Outline: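 An ERR cell line provided by NTP was seeded at 2,000 cells per well and allowed to settle for 6 h before compounds in DMSO were added. After 18 h at 37 C, luciferase activity was measured by One-Glo luminescence.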

[17] = system: estrogen-related receptor alpha (ERRalpha) with PGC-1alpha coactivator, human; assay: qHTS assay to identify small molecule antagonists of the estrogen related receptor signaling pathway with the pleiotropic PPARgamma coactivator (PGC) (AID 1224821; calls by dose curve)
Outline: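 A PGC/ERR cell line supplied by NTP is seeded, allowed 6 h at 37 C, and treated with test compounds in DMSO for 18 h. Signal is then measured as luciferase luminescence using One-Glo.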

[18] = qHTS assay to identify small molecule antagonists of the estrogen related receptor signaling pathway with the pleiotropic PPARgamma coactivator (PGC) cell viability counter screen (AID 1224822;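 further: potency means the concentration at half of the fitted maximal effect; viability read after 17.5 h compound exposure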)
Outline: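 Viable cell signal (CellTiter-Fluor, 30 min, 37 C/5% CO2) was measured in PGC/ERR cells after a 17.5 h compound incubation.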

[19] = qHTS assay to identify small molecule agonists of the estrogen related receptor signaling pathway with the pleiotropic PPARgamma coactivator (PGC) (AID 1224823)
Outline: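 Compounds dissolved in DMSO are added by pin tool to PGC/ERR cells that have settled for 6 h, and incubation continues 18 h at 37 C. Reporter output is measured as One-Glo luminescence.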

CC(C)=CCOc1ccc(/C=C/C(=O)c2ccc(OCC=C(C)C)cc2OCC(=O)O)cc1
Potency [1]: inactive | Potency [2]: inactive | Potency [3]: inactive | Potency [4]: inactive | Potency [5]: inactive | Potency [6]: inactive | Potency [7]: inactive | Potency [8]: inactive

CC(C)(C)C(=O)OCOC(=O)[C@@H]1N2C(=O)[C@@H](NC(=O)[C@H](N)c3ccccc3)[C@H]2SC1(C)C
Potency [1]: inactive | Potency [9]: inactive | Potency [2]: inactive | Potency [3]: inactive | Potency [4]: inactive | Potency [5]: inactive | Potency [10]: inactive | Potency [11]: inactive | Potency [6]: inactive | Potency [8]: inactive

O=C(Oc1ccccc1)c1ccccc1C(=O)Oc1ccccc1
Potency [1]: inactive | Potency [9]: inactive | Potency [2]: inactive | Potency [3]: inactive | Potency [4]: inactive | Potency [5]: inactive | Potency [12]: inactive | Potency [11]: inactive | Potency [6]: inactive

[Cl][Bi]([Cl])([c]1ccccc1)([c]1ccccc1)[c]1ccccc1
Potency [9]: 2.44 µM (active) | Potency [2]: 54.6 µM (active) | Potency [3]: 38.7 µM (active) | Potency [4]: 12.1 µM (active) | Potency [13]: 2.16 µM (active) | Potency [6]: 54.2 µM (active)

O=[N+]([O-])c1ccccc1Nc1ccccc1
Potency [1]: inactive | Potency [9]: inactive | Potency [2]: inactive | Potency [3]: inactive | Potency [4]: inactive | Potency [5]: inactive | Potency [12]: inactive | Potency [10]: inactive | Potency [11]: inactive | Potency [6]: inactive | Potency [7]: inactive

Cc1cccc(S(=O)(=O)O)c1C
Potency [9]: inactive | Potency [2]: inactive | Potency [3]: inactive | Potency [4]: inactive | Potency [5]: inactive | Potency [12]: inactive | Potency [11]: inactive | Potency [6]: inactive

Nc1c(Cl)cc(Cl)cc1Cl
Potency [1]: inactive | Potency [9]: inactive | Potency [2]: inactive | Potency [3]: inactive | Potency [4]: inactive | Potency [5]: inactive | Potency [12]: inactive | Potency [10]: 12.1 µM (active) | Potency [11]: inactive | Potency [6]: inactive | Potency [8]: inactive

Nc1ccc2cc(S(=O)(=O)O)cc(O)c2c1N=Nc1ccccc1C(F)(F)F
Potency [1]: inactive | Potency [9]: inactive | Potency [2]: inactive | Potency [3]: inactive | Potency [4]: inactive | Potency [5]: inactive | Potency [12]: inactive

CCCC(c1cc(C(C)(C)C)c(O)cc1C)c1cc(C(C)(C)C)c(O)cc1C
Potency [1]: 7.86 µM (active) | Potency [9]: 14 µM (active) | Potency [2]: 11.1 µM (active) | Potency [3]: 22.1 µM (active) | Potency [4]: 15.5 µM (active) | Potency [13]: 13.9 µM (active) | Potency [6]: 27.6 µM (active)

C[C@@H](NCCCc1cccc(C(F)(F)F)c1)c1cccc2ccccc12
Potency [1]: 29.8 µM (active) | Potency [9]: 23.9 µM (active) | Potency [2]: 23.9 µM (active) | Potency [3]: 23.9 µM (active) | Potency [4]: 29.8 µM (active) | Potency [5]: 23.9 µM (active) | Potency [11]: 16.9 µM (active) | Potency [6]: 33.5 µM (active) | Potency [7]: 29.8 µM (active)

COc1ccc(-c2ccc3cc(C(=O)O)ccc3c2)cc1C12CC3CC(CC(C3)C1)C2
Potency [1]: 23.7 µM (active) | Potency [9]: inactive | Potency [2]: 21.3 µM (active) | Potency [3]: 10.7 µM (active) | Potency [4]: 29.8 µM (active) | Potency [5]: inactive | Potency [12]: inactive | Potency [10]: inactive

Cc1onc(-c2c(Cl)cccc2Cl)c1C(=O)N[C@@H]1C(=O)N2[C@@H]1SC(C)(C)[C@@H]2C(=O)O
Potency [1]: inactive | Potency [9]: inactive | Potency [2]: inactive | Potency [3]: inactive | Potency [4]: inactive | Potency [5]: inactive | Potency [11]: inactive | Potency [6]: inactive

Cn1cc(C(=O)[C@@H]2CCc3nc[nH]c3C2)c2ccccc21
Potency [9]: inactive | Potency [2]: inactive | Potency [3]: inactive | Potency [4]: inactive | Potency [5]: inactive | Potency [6]: inactive | Potency [7]: inactive | Potency [8]: inactive

C[n+]1cc2c3c(ccc2c2ccc4cc5c(cc4c21)OCO5)OCO3
Potency [1]: 0.58 µM (active) | Potency [9]: 1.31 µM (active) | Potency [2]: 1.17 µM (active) | Potency [3]: 1.31 µM (active) | Potency [4]: 1.64 µM (active) | Potency [5]: 2.08 µM (active) | Potency [11]: 1.47 µM (active) | Potency [7]: 1.83 µM (active) | Potency [14]: 2.87 µM (active) | Potency [15]: 3.1 µM (active) | outcome [16]: inactive | Potency [17]: 2.28 µM (active) | Potency [18]: 0.944 µM (active) | outcome [19]: inactive

CC(C)(C)CC(C)(C)c1ccc(OCCOCC[N+](C)(C)Cc2ccccc2)cc1
Potency [1]: 38.9 µM (active) and 26.6 µM (active) | Potency [2]: 24.5 µM (active) | Potency [3]: 21.9 µM (active) | Potency [4]: 54.4 µM (active) | Potency [5]: 24.5 µM (active) | Potency [11]: 6.91 µM (active) and 4.77 µM (active) | Potency [6]: 61.1 µM (active) | Potency [7]: 43.2 µM (active) and 29.8 µM (active)

O=[N+]([O-])c1cc([N+](=O)[O-])c2ccc(S(=O)(=O)O)cc2c1O
Potency [1]: inactive | Potency [9]: inactive | Potency [2]: inactive | Potency [3]: inactive | Potency [4]: inactive | Potency [5]: inactive | Potency [11]: inactive | Potency [6]: inactive

O=c1cccccc1O
Potency [9]: inactive | Potency [2]: inactive | Potency [3]: inactive | Potency [4]: inactive | Potency [5]: inactive | Potency [10]: inactive | Potency [11]: inactive | Potency [6]: inactive | Potency [7]: inactive

Cc1oc(-c2ccccc2)nc1CCC(=O)c1ccc(CC2SC(=O)NC2=O)cc1 (stereo unspecified)
Potency [1]: inactive | Potency [2]: inactive | Potency [3]: inactive | Potency [4]: inactive | Potency [5]: inactive | Potency [12]: inactive | Potency [11]: inactive | Potency [6]: inactive | Potency [7]: inactive

CC(=O)S[C@@H]1CC2=CC(=O)CC[C@]2(C)[C@H]2CC[C@@]3(C)[C@@H](CC[C@@]34CCC(=O)O4)[C@H]12
Potency [2]: inactive | Potency [3]: inactive | Potency [4]: inactive | Potency [5]: inactive | Potency [12]: inactive | Potency [6]: inactive

CC(C)(C)c1ccc(C(=O)O)cc1
Potency [1]: inactive | Potency [9]: inactive | Potency [2]: inactive | Potency [3]: inactive | Potency [4]: inactive | Potency [5]: inactive | Potency [12]: inactive | Potency [10]: inactive | Potency [11]: inactive | Potency [6]: inactive | Potency [7]: inactive | Potency [8]: inactive
